Screening results from PubChem BioAssay.
MRP1 act – activators of MRP-1. H69AR cells + doxorubicin, viability rescue, CellTiter-Glo. viability increase, % at 10 µM. 0.61% of 140,000 active. AID 799;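 active = viability gain under doxorubicin at or above a set limit, the compound median plus 3 SD, cut at about 4.7% in these data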;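 also: MRP-1 overexpressing cells given doxorubicin 25 µM after compound pretreatment; 18-22 h compound pretreatment then 72 h with doxorubicin before readout; 0% = doxorubicin-only wells and 100% = vehicle-treated cells without doxorubicin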
CYP2C9 inhib – human CYP2C9 inhibition. P11712. CYP2C9 Supersomes, luciferin-H conversion, luminescence. inhibition, % at 5 µM. 20% of 96,000 active. AID 777;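 active = blocking of liver enzyme CYP2C9 beyond about 50% at 5 µM, limit read from the data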
Target sequence (P11712 whole entry, looked up): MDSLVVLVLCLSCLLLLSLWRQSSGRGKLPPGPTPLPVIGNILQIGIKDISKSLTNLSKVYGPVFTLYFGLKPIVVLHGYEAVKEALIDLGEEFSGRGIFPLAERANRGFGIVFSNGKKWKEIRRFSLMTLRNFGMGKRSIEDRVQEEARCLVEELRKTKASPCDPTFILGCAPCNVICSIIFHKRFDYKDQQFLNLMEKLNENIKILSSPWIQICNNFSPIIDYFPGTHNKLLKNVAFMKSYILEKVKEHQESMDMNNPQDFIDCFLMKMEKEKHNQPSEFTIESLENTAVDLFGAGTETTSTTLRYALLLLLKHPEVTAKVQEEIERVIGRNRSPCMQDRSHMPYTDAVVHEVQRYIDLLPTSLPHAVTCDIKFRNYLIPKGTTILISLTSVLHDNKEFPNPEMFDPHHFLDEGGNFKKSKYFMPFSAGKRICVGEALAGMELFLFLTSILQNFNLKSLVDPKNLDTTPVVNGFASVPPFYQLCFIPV
CYP2C9 act – activators of human CYP2C9; activation factor at 5 µM; recombinant CYP2C9, luciferin-H conversion, luminescence; hits give high values; factor 1 = untreated enzyme, 0 = blocked; 1.4% of 96,000 active;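 active = activation factor of 2 or more for CYP2C9 at a 5 µM dose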;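 also: 0 = sulfaphenazole-blocked wells and 1 = vehicle-only wells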
CYP2C19 inhib – inhibitors of human CYP2C19 | CYP2C19 Supersomes, luciferin-H EGE luminescence, 30 min | inhibition, % at 5 µM | 21% of 96,000 active;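 active = CYP2C19 inhibition above a set limit at 5 µM in the primary screen, cut at about 50% in these data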;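 also: plate controls were negative control wells for no effect and 2.5 mM tranylcypromine positive control for full effect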
CYP2C19 activ – cytochrome P450 2C19 (human) activation; recombinant CYP2C19, luciferin-H EGE luminescence; hits give high values; 0 = fully inhibited enzyme, 1 = untreated enzyme; activation factor at 5 µM; 96,000 tested, under 10 active; AID 1025;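 active = activation factor of at least 2 at 5 µM in the primary screen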;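 also: 0 = wells with 2.5 mM tranylcypromine and 1 = vehicle-only wells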
MRP resist rev – MRP-mediated drug resistance reversal | differential viability (reversal), % at 10 µM | H69AR cells + 2 uM doxorubicin, CellTiter-Glo, 72 h | 0.04% of 85,000 active | AID 602;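 active = viability drop by adding the cancer drug above about 55%, with treated viability meeting a 40% cutoff, limit read from the data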;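 also: viability without doxorubicin minus viability with 2 µM doxorubicin for each compound; larger differential means the compound sensitizes cells more to doxorubicin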
Active calls of the source: *; . = no result given. In the library only some 21% were active in any assay of this set; here they are far more common.

SMILES | MRP1 act | CYP2C9 inhib | CYP2C9 act | CYP2C19 inhib | CYP2C19 activ | MRP resist rev
Cn1c(O)c(C=Nc2ccc(Cc3ccncc3)cc2)c(=O)n(C)c1=O | . | 73* | 0.3 | 88* | 0.1 | 0
COCCN(CCOC)S(=O)(=O)c1ccc(C(=O)Nc2sc3c(c2C(N)=O)CCCCC3)cc1 | -3 | . | . | . | . | .
COc1ccc(NC(=O)C(C)N(c2ccc(C)cc2)S(C)(=O)=O)cc1 (stereo not drawn) | -2 | 74* | 0.3 | 90* | 0.1 | 16
Cc1ccc2cc(CN(Cc3ccc4c(c3)OCO4)Cc3nnnn3Cc3ccco3)c(=O)[nH]c2c1C | -3 | 80* | 0.2 | 86* | 0.1 | -19
CNC(=O)c1ccc(N(Cc2ccccc2)S(C)(=O)=O)cc1 | -1 | 36 | 0.6 | 52* | 0.5 | -13
CCC(CC)C1C(C#N)=C(N)Oc2n[nH]c(C)c21 (stereo not drawn) | -3 | 57* | 0.4 | 82* | 0.2 | -23
CCOC(=O)C1CCN(C(=O)CSc2cc(=O)n(CC)c3ccccc23)CC1 | -4 | 20 | 0.8 | 60* | 0.4 | 14
CC(C)(C)NC(=S)Nc1ccc(Nc2ccccc2)cc1 | -3 | 54* | 0.5 | 38 | 0.6 | 0
CCN(CC)c1ccc(C(=O)OCC(=O)N2CCN(c3ccccc3)CC2)cc1 | -2 | 6 | 0.9 | 7 | 0.9 | -9
COc1ccc(CN(C)Cc2nc3scc(-c4ccccc4)c3c(=O)[nH]2)cc1OC | -3 | . | . | . | . | .
CCn1c(NCc2ccc(N(C)C)cc2)nc2ccccc21 | 0 | -16 | 1.2 | 72* | 0.3 | 20
c1ccc(Oc2ccc(-c3ccnc4nc(N5CCN(c6ccccc6)CC5)nn34)cc2)cc1 | -2 | 59* | 0.4 | 19 | 0.8 | .
Cc1ccc2c(c1)[nH]c1c(=O)n(CCC3=CCCCC3)cnc12 | 0 | 7 | 0.9 | 55* | 0.4 | .
CCn1nnnc1SCC(=O)Nc1ccc(OCc2ccccc2)cc1 | -4 | . | . | . | . | 7
CCC(CC)c1nnc(NC(=O)C2COc3ccccc3O2)s1 (stereo not drawn) | 4 | . | . | . | . | -9
Cc1ccc(C(C)C)c(OCC(=O)N2CCOCC2)c1 | -3 | -18 | 1.2 | 36 | 0.6 | -1
Cc1ccc(CNC(=O)c2ccccc2NC(=O)CSc2nnnn2C)cc1 | -4 | 6 | 0.9 | 6 | 0.9 | .
O=C(CSc1nccn1-c1cccc(Cl)c1)NC1CCCC1 | -1 | 67* | 0.3 | 84* | 0.2 | -6
O=C(Nc1ccc2c(c1)OCO2)C1COc2ccccc2O1 (stereo not drawn) | -3 | 7 | 0.9 | 70* | 0.3 | -9
CCN(CC)S(=O)(=O)c1cccc(C(=O)c2c(C)cc3ccccn23)c1 | 4.8* | . | . | . | . | .
O=C(CSc1ncn[nH]1)Nc1nnc(-c2ccccc2)s1 | 7.2* | 26 | 0.7 | 23 | 0.8 | 0
CC(C)(C)C1CCc2[nH]nc(C(=O)O)c2C1 (stereo not drawn) | -1 | -13 | 1.1 | -13 | 1.1 | 14
Cc1ccc(OCCSCc2nc3ccccc3[nH]2)cc1 | -1 | 63* | 0.4 | 59* | 0.4 | .
O=C1CC(=O)N(c2ccccc2)N1c1ccccc1 | 3 | . | . | . | . | .
CC(=O)Nc1ccc(S(=O)(=O)Nc2nc3ccccc3nc2Sc2nncn2C)cc1 | -1 | 44 | 0.6 | -22 | 1.2 | -10
SMILES | MRP1 act | CYP2C9 inhib | CYP2C9 act | CYP2C19 inhib | CYP2C19 activ | MRP resist rev
O=C(NCc1ccco1)c1ccc(Br)s1 | -5 | 37 | 0.6 | 70* | 0.3 | 6
CCCCNS(=O)(=O)c1ccc2nc(SCC(=O)Nc3ccccc3)[nH]c2c1 | -2 | . | . | . | . | .
Cc1ccc(N2C(=O)C3C4C=CC(C4)C3C2=O)cc1 (stereo not drawn) | 0 | 18 | 0.8 | 47 | 0.5 | -8
CCN(CC)S(=O)(=O)c1ccc(Cl)c(C(=O)Nc2cc(C)nn2-c2ccccc2)c1 | -2 | . | . | . | . | .
CCN(CC)c1ccc(NC(=O)c2cncc(Br)c2)cc1 | -3 | -26 | 1.3 | -9 | 1.1 | -1
Nc1cc(OC(=O)c2cccs2)nn1S(=O)(=O)c1ccc(F)cc1 | -2 | 93* | 0.1 | 40 | 0.6 | -4
C=CC12C=CC=CN1C(C(=O)OC)=C(C(=O)OC)C(C(=O)OC)=C2C(=O)OC (stereo not drawn) | 0 | . | . | . | . | .
N/C(=N\c1nc(CSc2ccc(Cl)cc2)cc(=O)[nH]1)Nc1cccc2ccccc12 | -2 | 25 | 0.8 | 9 | 0.9 | .
COc1ccc(-c2nsc(SCC(=O)NCc3ccc4c(c3)OCO4)n2)cc1 | -2 | . | . | . | . | .
